Compound activity (PubChem BioAssay)
TRPML1 inh: human mucolipin-1 channel inhibition; TRPML1-inducible cells, Ca2+ dye fluorescence, FDSS; hits give low values; inhibition of EC80 agonist-evoked calcium signal; hit rate 0.02% among 390,000; activity change, negative = inhibition, % (concentration not given with the values); in the data active = activity change below about -50%; inconclusive = between about -30% and that limit;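 note: stimulus is agonist 54-4 at its EC80 concentration; % is set by controls: 0 for no effect and ±100 for the full control effect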
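TRPML1-DL cells, Tet-induced overnight (~16 h, 37 °C) at 1,500 cells/well, were loaded with Ca8 no-wash dye plus quencher for 45-90 min at room temperature. Compounds were pinned during FDSS kinetic reading; agonist 54-4 at EC80 (4 uM final) then added.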
TRPML1 agonist: activates the human TRPML1 channel; Q9GZU1; TRPML1-expressing cells, Ca2+ dye fluorescence, FDSS; activation, % (test concentration not listed); hit rate 0.12% among 410,000; in the data active = activation above about 50%; inconclusive = mostly about 30% to 49%; note: 0% is about no effect
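TRPML1-DL cells, Tet-induced overnight (~16 h, 37 degrees C), loaded 45-90 min at room temperature with Ca8 no-wash calcium dye plus quencher. FDSS fluorescence: 10 s baseline, compound pin-transfer, 110 s agonist read, then EC80 54-4 (4uM final) and 110 s antagonist read.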
RGS4 inhibitor: human RGS4 inhibition; P49798; Transcreener GDP fluorescence polarization, RGS4-accelerated GTP hydrolysis; hit rate 0.039% among 390,000; Potency, µM (top dose mostly 114 µM), without a hit: top-dose activity change, negative = inhibition, most hits filed as inhibitors; AID 504845; note: potency is the fitted concentration of half-maximal effect; % is set by controls: 0 for no effect and ±100 for the full control effect; nearly all actives have a fitted effect of over 75% in size
Target sequence (P49798 whole entry, looked up): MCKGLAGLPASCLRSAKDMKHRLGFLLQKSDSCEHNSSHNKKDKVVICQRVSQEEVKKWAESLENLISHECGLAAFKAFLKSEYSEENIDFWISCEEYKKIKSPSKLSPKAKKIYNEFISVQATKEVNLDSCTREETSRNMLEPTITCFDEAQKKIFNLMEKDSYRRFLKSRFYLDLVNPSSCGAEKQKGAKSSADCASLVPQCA
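MLSMR compounds (23 nl, pin-transferred) preincubated 10 min at room temperature with a 500nM (2x) first reagent, then RGS4 at 900nM (2x) plus Transcreener GDP mix added; fluorescence polarization (620/688 nm) read before and after 90 min at 30 °C.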
TRPV1 ag: activates the human vanilloid receptor TRPV1; activation, % at 8.33 µM; Q8NER1; hit rate 0.19% among 320,000; TRPV1-expressing cells, Fluo-8 calcium influx, agonist mode; in the data active = activation above about 80%; inconclusive = between about 30% and that limit; note: 0% is about no effect
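Cells expressing TRPV1 were dye-loaded with Fluo-8 and read kinetically: 10 s baseline, 3 min after compound (agonist portion), then 2 min after EC20 capsaicin (allosteric enhancer portion). Calcium-bound dye fluorescence at 480/520 nm.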
TRPV1 PAM: human TRPV1 potentiation; potentiation, % at 8.33 µM; TRPV1-expressing cells, Fluo-8 calcium influx, capsaicin EC20 potentiation; Q8NER1; hit rate 0.02% among 320,000; in the data active = potentiation above about 80%; inconclusive = between about 30% and that limit; note: 0% is about no effect
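Fluo-8 calcium influx in TRPV1-expressing cells, kinetic read (ex 480/em 520 nm). Compound added and read 3 min for agonist activity, followed by capsaicin at EC20 final and 2 min further read for enhancement.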
AT treatment: candidate therapy for ataxia-telangiectasia | F2112 A-T fibroblasts, KAP-1 phosphorylation AlphaLISA; neocarzinostatin DNA damage 30 min before lysis | Potency, µM (highest dose often 57.5 µM), for the others: top-dose activation, actives largely listed as activators | hit rate 0.19% among 320,000; note: potency is the fitted concentration of half-maximal effect; % of control where 0% means no effect; nearly all actives have a fitted effect of over 45% in size
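ATM-like activity read as KAP-1 phosphorylation via AlphaLISA donor/acceptor antibody pairs after lysis and 6 hr at 25C. Cells were ATM-null patient fibroblasts (F2112, hTERT), dosed 60 min, then exposed to the DSB inducer NCS for 30 min.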
An asterisk follows results filed as active; ? = inconclusive; nt = no result shown; ! = not confirmed by another sample; [ ] = another dose, or the depositor's remark. Sampled rows, rich in hits. Any-hit rate of the full collection: about 0.5%. Unless noted, calls come from the whole dose curve; as a rule, active = well fitted curve in the direction sought with a large enough effect; inconclusive = small, poorly fitted or top-dose-only effect, or another doubt; inactive = no such curve, though single readings can be large; an effect the other way counts as inactive or inconclusive.

SMILES	TRPML1 inh	TRPML1 agonist	RGS4 inhibitor	TRPV1 ag	TRPV1 PAM	AT treatment
CCOc1ccc2noc3c2c1C(=O)c1ccccc1-3	-1	2	-17%	?	-13	-8%
CCOc1c(Nc2ccc(C(C)C)cc2)c(=O)c1=O	25	-1	-8%	83*	-1	21%
CCc1cc2c(=O)c(-c3nc4ccccc4n3C)c(C)oc2c(CN(CC)CC)c1O	33	-1	-8%	1	-9	-9%
Cc1ccc(C2=NS(=O)(=O)N(C)C(C(=O)NCc3ccccn3)=C2)cc1	24	0	-13%	15	-10	-1%
CCCCCCC[n+]1ccc(/C=C/c2c(C)[nH]c3ccccc23)cc1	nt	57*	nt	nt	nt	nt
COc1ccc([N+](=O)[O-])cc1NC(=O)Cc1c(Cl)cccc1Cl	-11	-1	-8%	7	1	-5%
COc1ccc(OC)c(C(c2nnnn2CCc2ccccc2)N2CCN(c3ccccc3)CC2)c1 (stereo unspecified)	-11	51*	-30%	22	-2	5%
Cc1nn(-c2ccccc2)c(Cl)c1/C=N/NC(=O)CCNc1n[nH]c(=O)[nH]c1=O	13	-1	-7%	2	4	20µM*
COc1cccc(NC(=O)Nc2ccc(C(C)(C)C)cc2)c1	4	-1	8%	82*	-3	0%
Cc1ccc(-c2c(C(=O)N/N=C/c3ccoc3)nnn2-c2nonc2N)cc1	1	0	15%	88*	-10	-3%
FC(F)Sc1ccc(Nc2ncnc3nc[nH]c23)cc1	9	2	4%	83*	17	0%
COc1cc(OC)c2c(c1O)OC(c1ccccc1)CC2=O (stereo unspecified)	nt	nt	-8%	1	20	-10%
CCC(=O)NC(=S)Nc1cccc(Cl)c1N1CCCCC1	5	0	-30%	13	17	35µM*
C=CCOc1ccc(/C=C/C(=O)OCC(=O)N(C)CC(=O)Nc2ccc(F)cc2)cc1	29	1	12%	-5	-4	3%
Cc1ccc(Cn2cccc(-c3nc4ccccc4s3)c2=O)cc1	28	5	-14%	9	17	28µM*
CCN(CC)CCCNC(=O)CSc1c2c(nc3cc(Cl)ccc13)CCCC2	-10	-1	-7%	5	0	19%
Cc1cc(Cl)ccc1OCCCC(=O)N1CCCc2ccccc21	37	3	-32%	0	-6	16%
CCn1cc(/C=C/c2cc[n+](C)cc2)c2ccccc21	-23	13	?	-7	12	3.2µM*
COc1ccc(Cn2c(=O)c3ccccc3n3c(-c4cccc(OC)c4OC)nnc23)cc1	0	-1	-2%	nt	nt	nt
COc1ccc(C2CC(c3ccccc3)=NN2c2ccc(S(N)(=O)=O)cc2)cc1OC (stereo unspecified)	12	0	2%	6	-1	29%
COc1ccc(/C=C/c2cc(-c3ccc(C)cc3)o[n+]2C)cc1	-13	0	2%	-1	8	11%
O=C(Nc1ccc2c(c1)CCC2)c1cccc(F)c1	10	0	-16%	97*	-17	-2%
CCCNC(=O)Cn1c(=O)/c(=C/c2ccc(-c3cccc([N+](=O)[O-])c3)o2)s/c1=C\C(=O)C(C)(C)C	-4	1	3%	nt	nt	nt
O=C(Cc1ccccc1)n1nc(-c2ccco2)nc1SCc1ccccc1	-1	0	-21%	2	-3	2%
CC1CCCC(C)N1C(=O)CSc1nnc(C2CCCCC2)o1 (stereo unspecified)	-1	0	-5%	2	-1	32µM*
SMILES	TRPML1 inh	TRPML1 agonist	RGS4 inhibitor	TRPV1 ag	TRPV1 PAM	AT treatment
CCc1ccc(S(=O)(=O)N(C(C)=O)c2ccc3oc4c(c3c2)CCCC4)cc1	-2	21	13%	nt	nt	nt
CCn1c(SCc2cccc(F)c2)nnc1-c1ccncc1	12	-1	6%	-4	3	4.5µM*
CCN(CC)S(=O)(=O)c1ccc(/C=C/C(=O)Nc2ccc(N3CCOCC3)cc2)cc1	-9	-1	5%	90*	-18	-3%
C=C(C(=O)Oc1ccccc1C(C)(C)C)c1ccccc1	nt	nt	nt	2	0	35µM*
CCCN1C(=O)/C(=C/c2ccc(N3CCCC3)c(C)c2)NC1=S	-4	67*	-29%	nt	nt	-9%
CCCCSCCCNC(=O)Nc1cccc(OC)c1	-3	1	23%	83*	-8	nt
Cc1ccccc1NC(=O)c1ccc(-c2ccc(Cl)cc2Cl)o1	-51*	3	31%	15	3	1%
CCCCCCCCC(=O)N/N=C(\C)c1ccc(O)cc1O	-9	-1	-8%	6	-1	-5%
CSCCC(c1nnnn1-c1c(C)cccc1C)N1CCN(C/C=C/c2ccccc2)CC1 (stereo unspecified)	nt	69*	nt	nt	nt	nt
CCC[C@@H]1CCCC/C=C\CCCC(=O)OCCN1C(=O)OC(C)(C)C	-13	7	-11%	?	-14	25µM*
COc1cccc(NC(=O)c2ccc(S(=O)(=O)NCc3cccnc3)cc2)c1	18	-2	-28%	2	3	10%
O=C(Cn1cnc([N+](=O)[O-])c1)Nc1cc(Oc2ccc(Cl)cc2Cl)cc([N+](=O)[O-])c1	7	-1	-32%	11	4	nt
CC(C)(C)c1ccc(S(=O)(=O)N2CCN(C3CCCC3)CC2)cc1	2	0	-6%	2	8	2%
O=C(CCc1ccccc1)Nc1nc2n(n1)C(c1ccc(Cl)cc1)CC(=O)N2 (stereo unspecified)	2	-1	-11%	3	3	-1%
Cc1ccc(NC(=O)c2oc3ccccc3c2NC(=O)C2CC2)cc1	-6	1	-13%[56.9 µM]	?	9	-2%
CC(C)(C)n1nnnc1C(c1ccccc1)N1CCN(c2ncc(C(F)(F)F)cc2Cl)CC1 (stereo unspecified)	nt	57*	nt	nt	nt	nt
COc1ccc(S(=O)(=O)N2CCCCC2)cc1NCC(=O)Nc1ccc(C)cc1	-17	0	-1%	?	7	31%
CCOC(=O)C(C)Sc1ncnc2c1c(-c1ccccc1)cn2-c1ccc(OC)cc1 (stereo unspecified)	-2	1	-8%	8	-3	-1%
O=C(CN1CCCC(O)C1)N1c2ccccc2Sc2ccc(C(F)(F)F)cc21 (stereo unspecified)	11	-1	32%	16	-11	1%
O=C(CN1CCN(c2ccccn2)CC1)Nc1cccc(Br)c1	2	1	-1%[56.9 µM]	3	-5	16µM*
Cn1ccc2c(N3CCCC3)cc3c(c21)C1CCC3C1 (stereo unspecified)	0	0	nt	nt	nt	nt
